Among all 5,500 compounds or so, about 2,000 (36%) were called active. Roughly 18% stayed inconclusive and do not appear here. Cut-off read from the data, not from the text of the source: active = normalized growth mostly below about 0.91 (no sharp cut-off); inconclusive = no clear call, values can overlap the other calls; inactive = mostly above about 0.92. The list shows a part of the results.
Experiment: chemical genetic growth profiling, strain panel (AID 1159580);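 note: tested at 20 µM; growth read once vehicle control cultures reached saturation at 30 °C; 1 = growth at the plate median or of vehicle wells; lower values mean less growth of the strain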
Conditions: S. cerevisiae deletion strains, growth OD

Measured: normalized growth

CC1=C(C/C=C(\C)CCC[C@H](C)CCC[C@H](C)CCCC(C)C)C(=O)c2ccccc2C1=O
active: locus YDR137W, strain rgp1, hits give low values 0.772
inactive: locus YAL021C, strain ccr4, hits give low values 0.99 | locus YAL026C, strain drs2, hits give low values 0.99 | locus YAL030W, strain snc1, hits give low values 0.995 | locus YBL061C, strain skt5, hits give low values 0.997 | locus YBR009C, strain hhf1, hits give low values 0.977 | locus YBR023C, strain chs3, hits give low values 0.996 | locus YBR171W, strain sec66, hits give low values 0.993 | locus YBR231C, strain swc5, hits give low values 0.989 | locus YBR279W, strain paf1, hits give low values 0.994 | locus YCL011C, strain gbp2, hits give low values 0.977 | locus YCL016C, strain dcc1, hits give low values 0.985 | locus YCL061C, strain MRC1, hits give low values 0.987 | locus YCL069W, strain vba3, hits give low values 0.979 | locus YCR088W, strain abp1, hits give low values 1 | locus YDL005C, strain med2, hits give low values 0.965 | locus YDL040C, strain nat1, hits give low values 1 | locus YDR001C, strain nth1, hits give low values 0.993 | locus YDR069C, strain doa4, hits give low values 0.975 | locus YDR159W, strain sac3, hits give low values 0.981 | locus YDR195W, strain ref2 0.963 | locus YDR297W, strain sur2, hits give low values 0.993 | locus YDR334W, strain swr1, hits give low values 0.955 | locus YDR335W, strain msn5, hits give low values 0.99 | locus YDR392W, strain spt3, hits give low values 0.962 | locus YEL003W, strain gim4, hits give low values 0.977 | locus YEL037C, strain rad23, hits give low values 0.994 | locus YEL061C, strain CIN8 (second series), hits give low values 0.992 | locus YER015W, strain faa2, hits give low values 0.991 | locus YER016W, strain bim1, hits give low values 0.982 | locus YER111C, strain swi4, hits give low values 1 | locus YER155C, strain BEM2 (second series), hits give low values 0.993 | locus YFR010W, strain ubp6, hits give low values 0.974 | locus YGL167C, strain pmr1, hits give low values 0.989 | locus YGL173C, strain kem1, hits give low values 0.99 | locus YGL227W, strain vid30, hits give low values 0.997 | locus YGL240W, strain doc1, hits give low values 0.956 | locus YGL253W, strain hxk2, hits give low values 1 | locus YHR013C, strain ard1, hits give low values 0.975 | locus YHR027C, strain rpn1, hits give low values 0.984 | locus YHR030C, strain SLT2, hits give low values 0.986 | locus YHR079C, strain IRE1, hits give low values 0.992 | locus YHR142W, strain chs7, hits give low values 1 | locus YJL092W, strain hpr5, hits give low values 0.982 | locus YJL095W, strain BCK1 (second series), hits give low values 0.995 | locus YJL095W, strain BCK1, hits give low values 0.998 | locus YJL115W, strain asf1, hits give low values 0.968 | locus YJL129C, strain trk1, hits give low values 0.984 | locus YJL154C, strain vps35, hits give low values 0.984 | locus YJL164C, strain tpk1, hits give low values 0.974 | locus YJL166W, strain qcr8, hits give low values 1 | locus YJL187C, strain SWE1, hits give low values 0.979 | locus YJR066W, strain TOR1, hits give low values 0.943 | locus YKL160W, strain elf1, hits give low values 0.998 | locus YKR026C, strain gcn3, hits give low values 0.996 | locus YKR091W, strain srl3, hits give low values 0.985 | locus YLL001W, strain dnm1, hits give low values 0.992 | locus YLL026W, hits give low values 0.996 | locus YLL041C, strain sdh2, hits give low values 0.99 | locus YLR027C, strain aat2, hits give low values 0.992 | locus YLR113W, strain HOG1, hits give low values 0.953 | locus YLR221C, strain rsa3, hits give low values 0.981 | locus YLR258W, strain gsy2, hits give low values 0.983 | locus YLR262C, strain YPT6 (second series), hits give low values 0.899 | locus YLR320W, strain mms22, hits give low values 0.992 | locus YLR342W, strain FKS1, hits give low values 0.999 | locus YLR357W, strain rsc2, hits give low values 1 | locus YLR370C, strain arc18, hits give low values 0.99 | locus YLR384C, strain iki3, hits give low values 0.988 | locus YML120C, strain ndi1, hits give low values 0.998 | locus YMR058W, strain fet3, hits give low values 0.973 | locus YMR125W, strain sto1, hits give low values 0.978 | locus YMR129W, hits give low values 0.985 | locus YMR205C, strain PFK2, hits give low values 0.981 | locus YMR231W, strain pep5, hits give low values 0.99 | locus YNL071W, strain lat1, hits give low values 0.972 | locus YNL183C, strain NPR1, hits give low values 0.947 | locus YNL209W, strain ssb2, hits give low values 0.983 | locus YNL248C, strain rpa49, hits give low values 0.977 | locus YNL322C, strain KRE1 (second series), hits give low values 0.998 | locus YNR049C, strain mso1, hits give low values 1 | locus YOR001W, strain rrp6, hits give low values 1 | locus YOR070C, strain gyp1, hits give low values 0.988 | locus YOR080W, strain dia2, hits give low values 0.986 | locus YOR083W, strain WHI5, hits give low values 0.992 | locus YOR106W, strain vam3, hits give low values 0.964 | locus YOR231W, strain MKK1, hits give low values 0.979 | locus YOR265W, strain rbl2, hits give low values 0.985 | locus YOR270C, strain vph1, hits give low values 0.871 | locus YOR290C, strain snf2, hits give low values 0.987 | locus YPL051W, strain arl3, hits give low values 0.988 | locus YPL078C, strain atp4, hits give low values 0.996 | locus YPL106C, strain sse1, hits give low values 0.871 | locus YPL240C, strain hsp82, hits give low values 0.97 | locus YPL256C, strain CLN2, hits give low values 0.944
